From PubChem BioAssay (NCI)
This is part of a sample that, as a whole, favours compounds with a hit. Of some 83,000 tested, about 20% had one in any assay.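 Assay: single dose, 48 h. Readout: percent growth (0 = no net growth; negative = cell death). Active: <10.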 Values without a mark were called inactive. Active and inactive are the calls of the source.

Key:
Experiment in all cases: NCI-60 one-dose screen, 48 h (100 = growth as untreated, 0 = no growth, -100 = all killed)
Conditions in all cases: 10 µM unless noted
[1] = tested on: NCI-H23 lung
[2] = tested on: NCI-H226 lung
[3] = tested on: NCI-H322M lung
[4] = tested on: HOP-62 NSCLC
[5] = tested on: NCI-H460 lung
[6] = tested on: HOP-92 NSCLC
[7] = tested on: NCI-H522 lung
[8] = tested on: A549/ATCC NSCLC
[9] = tested on: 786-0 renal
[10] = tested on: COLO 205 colon

Q: How did the growth [1] turn out when `COc1cc(C2CC(c3cccc(Nc4ccnc5cc(Cl)ccc45)c3)=NN2c2ccc(Cl)cc2)cc(OC)c1OC` (stereo not given) was run?
A: The growth was 73.8%.

Q: What about the growth [2] of the same compound?
A: The growth was 70.6%.

Q: What about the growth [3] of the same compound?
A: The growth was 81.4%.

Q: What about the growth [4] of the same compound?
A: The growth was 76.7%.

Q: And the growth [5]?
A: Its growth is 36.4%.

Q: What about the growth [6] of the same compound?
A: Its growth is 37.5%.

Q: What about the growth [7] of the same compound?
A: Its growth is 40.6%.

Q: And the growth [8]?
A: The growth was 57%.

Q: And the growth [9]?
A: Its growth is 54.5%.

Q: And the growth [10]?
A: The growth was 80.9%.

Q: With `CCCCn1cnc(-c2cc(-c3ccccc3)cc(C(F)(F)F)c2)n1` as the compound, how does the growth [1] read?
A: The growth was 98.1%.

Q: And the growth [2]?
A: The growth was 95.6%.

Q: What about the growth [3] of the same compound?
A: Its growth is 99.8%.

Q: What about the growth [4] of the same compound?
A: The growth was 99.1%.

Q: What about the growth [5] of the same compound?
A: Its growth is 99%.

Q: What about the growth [6] of the same compound?
A: Its growth is 76%.

Q: What about the growth [7] of the same compound?
A: The growth was 93.8%.

Q: And the growth [8]?
A: Its growth is 97.8%.

Q: What about the growth [9] of the same compound?
A: The growth was 103%.

Q: What about the growth [10] of the same compound?
A: Its growth is 104%.

Q: For `CCNC(=S)N(Cc1ccccc1)Cc1ccccc1`, which growth [1] is on record?
A: Its growth is 110%.

Q: And the growth [2]?
A: Its growth is 114%.

Q: What about the growth [3] of the same compound?
A: Its growth is 104%.

Q: What about the growth [4] of the same compound?
A: The growth was 94.5%.

Q: What about the growth [5] of the same compound?
A: The growth was 131%.

Q: And the growth [6]?
A: Its growth is 76.7%.

Q: What about the growth [7] of the same compound?
A: Its growth is 88.1%.

Q: What about the growth [8] of the same compound?
A: The growth was 98.4%.

Q: And the growth [9]?
A: The growth was 107%.

Q: What about the growth [10] of the same compound?
A: The growth was 132%.

Q: With `COc1cc2nccc(Oc3ccc(NC(=O)C4(C(=O)Nc5ccc(F)cc5)CC4)cc3)c2cc1O` as the compound, how does the growth [1] read?
A: The growth was 57.4%.

Q: What about the growth [2] of the same compound?
A: The growth was 67.1%.

Q: What about the growth [3] of the same compound?
A: The growth was 87.7%.

Q: What about the growth [4] of the same compound?
A: Its growth is 57.6%.

Q: What about the growth [5] of the same compound?
A: The growth was 48.1%.

Q: What about the growth [6] of the same compound?
A: Its growth is 33.4%.

Q: What about the growth [7] of the same compound?
A: The growth was 68%.

Q: And the growth [8]?
A: Its growth is 56.4%.

Q: And the growth [9]?
A: Its growth is 96.2%.

Q: And the growth [10]?
A: The growth was 91%.

Q: How did the growth [1] turn out when `O=C(Nc1ccc(Br)cc1)Nc1ccccc1Cl` was run?
A: Its growth is 63.2%.

Q: And the growth [2]?
A: Its growth is 80%.

Q: And the growth [3]?
A: Its growth is 119%.

Q: And the growth [4]?
A: The growth was 92.7%.

Q: What about the growth [5] of the same compound?
A: The growth was 93.3%.

Q: What about the growth [6] of the same compound?
A: The growth was 90.5%.

Q: What about the growth [7] of the same compound?
A: Its growth is 56.8%.

Q: What about the growth [8] of the same compound?
A: The growth was 82.5%.

Q: And the growth [9]?
A: The growth was 83.4%.

Q: What about the growth [10] of the same compound?
A: The growth was 106%.

Q: Which results are given for `O=C(O)Cn1ccc2ccccc21`?
A: growth [1]: 100%; growth [2]: 110%; growth [3]: 100%; growth [4]: 79.9%; growth [5]: 103%; growth [6]: 88.2%; growth [7]: 77.7%; growth [8]: 99.4%; growth [9]: 101%; growth [10]: 153%

Q: Which growth [1] does the source give for `O=C(c1ccc(C(F)(F)F)c(Cl)c1)N(Cc1ccc(Cl)cc1)c1ccc(-c2cc(C(F)(F)F)[nH]n2)c(O)c1` here?
A: Its growth is 6.5% (active).

Q: And the growth [2]?
A: Its growth is -5.3% (active).

Q: What about the growth [3] of the same compound?
A: The growth was 14.4%.

Q: What about the growth [4] of the same compound?
A: Its growth is -4.7% (active).

Q: What about the growth [5] of the same compound?
A: Its growth is 6.77% (active).

Q: And the growth [6]?
A: The growth was -15.6% (active).

Q: What about the growth [7] of the same compound?
A: Its growth is -1.27% (active).

Q: What about the growth [8] of the same compound?
A: Its growth is 12.8%.

Q: What about the growth [9] of the same compound?
A: Its growth is 3.06% (active).

Q: What about the growth [10] of the same compound?
A: Its growth is -73.8% (active).

Q: With `Nc1c(C(=O)Nc2cccc(Cl)c2)sc2ncc(Br)cc12` as the compound, how does the growth [1] read?
A: Its growth is 79.5%.

Q: And the growth [2]?
A: The growth was 83.5%.

Q: And the growth [3]?
A: Its growth is 59.4%.

Q: And the growth [4]?
A: Its growth is 75.4%.

Q: And the growth [5]?
A: Its growth is 28.8%.

Q: What about the growth [6] of the same compound?
A: The growth was 78.5%.

Q: And the growth [7]?
A: The growth was 65.2%.

Q: And the growth [8]?
A: The growth was 34.6%.

Q: What about the growth [9] of the same compound?
A: Its growth is 76.1%.

Q: And the growth [10]?
A: Its growth is 85.1%.

Q: For `C#CC[C@@H]1C[C@]2(C)[C@H]3CC=C4[C@H]5CC(C)(C)CC[C@]5(C(=O)NCCCCN)CC[C@@]4(C)[C@]3(C)CC[C@H]2C(C)(C)[C@H]1OC(C)=O`, which growth [1] is on record?
A: Its growth is 78.9%.

Q: What about the growth [2] of the same compound?
A: The growth was 90.3%.

Q: And the growth [3]?
A: Its growth is 36%.

Q: What about the growth [4] of the same compound?
A: The growth was 92.2%.

Q: What about the growth [5] of the same compound?
A: Its growth is -27.6% (active).

Q: And the growth [6]?
A: Its growth is 2.98% (active).

Q: And the growth [7]?
A: Its growth is 70.1%.

Q: What about the growth [8] of the same compound?
A: Its growth is 27.8%.

Q: And the growth [9]?
A: Its growth is 6.69% (active).

Q: And the growth [10]?
A: Its growth is -49.7% (active).

Q: `C=CCn1c(SCC(=O)Nc2ccc(C(=O)/C=C/c3ccc(Cl)cc3)cc2)nnc1-c1ccc(Cl)cc1` was tested. Which growth [1] did it give?
A: Its growth is 82.8%.

Q: And the growth [2]?
A: The growth was 83.1%.

Q: And the growth [3]?
A: Its growth is 110%.

Q: What about the growth [4] of the same compound?
A: The growth was 78.2%.

Q: And the growth [5]?
A: Its growth is 99.5%.

Q: And the growth [6]?
A: Its growth is 91%.

Q: And the growth [7]?
A: The growth was 68.4%.

Q: And the growth [8]?
A: Its growth is 73.8%.

Q: And the growth [9]?
A: The growth was 93.9%.

Q: And the growth [10]?
A: Its growth is 98.3%.

Q: Which results are given for `O=C(Nc1cnc(C(F)(F)F)cn1)c1cc(Cl)ccc1O`?
A: growth [1]: 2.55% (active); growth [2]: 8.55% (active); growth [3]: 7.76% (active); growth [4]: -4.96% (active); growth [5]: 4.18% (active); growth [6]: -6.58% (active); growth [7]: -12.6% (active); growth [8]: 2.57% (active); growth [9]: 0.361% (active); growth [10]: 14.2%

Q: For `Cc1nc2n[nH]c(N)c2nc1C`, which growth [1] is on record?
A: Its growth is 102%.

Q: And the growth [2]?
A: The growth was 99.9%.

Q: What about the growth [3] of the same compound?
A: Its growth is 93.1%.

Q: And the growth [4]?
A: Its growth is 104%.

Q: And the growth [5]?
A: The growth was 111%.

Q: And the growth [6]?
A: Its growth is 100%.

Q: And the growth [7]?
A: The growth was 93.9%.

Q: What about the growth [8] of the same compound?
A: The growth was 99.2%.

Q: And the growth [9]?
A: Its growth is 105%.

Q: And the growth [10]?
A: The growth was 109%.

Q: For `COc1ccc(/C(=C\c2ccc3c(c2)OCO3)C(=O)Nc2nc3ccc(F)cc3s2)cc1OC`, which growth [1] is on record?
A: The growth was 93.2%.

Q: And the growth [2]?
A: Its growth is 87.1%.

Q: What about the growth [3] of the same compound?
A: The growth was 87.3%.

Q: And the growth [4]?
A: Its growth is 92.8%.

Q: What about the growth [5] of the same compound?
A: Its growth is 105%.

Q: What about the growth [6] of the same compound?
A: Its growth is 93.6%.

Q: And the growth [7]?
A: Its growth is 94.2%.

Q: What about the growth [8] of the same compound?
A: The growth was 99.7%.

Q: And the growth [9]?
A: The growth was 92.1%.

Q: And the growth [10]?
A: The growth was 106%.
